# From PubChem BioAssay (NCI)
# Compounds without any hit were thinned out: in the full panel of roughly 83,000, 20% have a hit.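 Values shown are percent growth following 48 h exposure of cells in 96-well plates to a single concentration of compound; below 10 was considered active.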 Calls of active or inactive are those of the source.
# System: A498 renal
# Experiment: NCI-60 one-dose screen, 48 h (100 = growth as untreated, 0 = no growth, -100 = all killed)
# Details: 10 µM unless noted
# Procedure: Growth inhibition of the A498 human tumor cell line is measured as a screen for anti-cancer activity. Cells are grown in 96 well plates and exposed to the test compound for 48 hours. Compounds are tested at a single concentration, which is 10^-5 M for most compounds. The reported endpoint is percent growth (GI% or GIPRCNT), where numbers from 0 - 100% represent growth inhibition, and numbers from -100% - 0 represent cell death. For example, a value of 40 represents 60% growth inhibition. A value of 0 means no net growth occurred over the course of the experiment. A value of -40 indicates 40% of cells at the beginning of the experiment died by the end of the experiment. A value of -100 means all cells are dead at the end of the experiment.
# NCI-60 Human Tumor Cell Lines Screen was performed using the standard one-dose NCI protocol, which is described in more detail at https://dtp.cancer.gov/discovery_development/nci-60/default.htm.
# Compounds with GIPRCNT values below 10 were considered active. Activity score was based on GIPRCNT using the following formula: […]
# Score is 0 for GIPRCNT values of 100 or above, 50 for GIPRCNT values of 0, and 100 for GIPRCNT values of -100.
row,Structure (SMILES),growth
1,N#C/C(=C\c1ccc([N+](=O)[O-])s1)c1nc2cc(Cl)ccc2s1,114% (inactive)
2,COc1ccc(/C=C/c2nc(Nc3ccc(S(=O)(=O)Nc4nc(C)cc(C)n4)cc3)c3ccccc3n2)cc1,7.8% (active)
3,C[C@H]1[C@H](C)CC[C@]2(C(=O)Nc3ccc4ncccc4c3)CC[C@]3(C)C(=CC[C@@H]4[C@@]5(C)CCCNC(C)(C)[C@@H]5CC[C@]43C)[C@H]12,98.3% (inactive)
4,O=C1Nc2ccccc2/C1=C\c1c(-c2ccccc2)nc2ccccn12,28.6% (inactive)
5,N#C/C(=C\c1ccc([N+](=O)[O-])s1)c1nc2cc(Br)ccc2s1,109% (inactive)
6,NC(=S)N1N=C(c2ccccc2)CC1c1cn(-c2ccccc2)nc1-c1ccc(OCc2ccccc2)cc1 (stereo not given),94.5% (inactive)
7,Cc1ccc(C(=O)/C(=C\c2ccc([N+](=O)[O-])cc2)S(=O)Cc2ccc(Cl)cc2)cc1 (stereo not given),77.6% (inactive)
8,C=C(C)[C@@H]1CC[C@]2(C(=O)N3CCN(C)CC3)CC[C@]3(C)[C@H](CC[C@@H]4[C@@]5(C)CC[C@H](O)C(C)(C)[C@@H]5CC[C@]43C)[C@@H]12,98.7% (inactive)
9,Cc1nc2sccn2c1-c1cn2ccsc2n1,82.7% (inactive)
10,CCN(c1ccccc1)S(=O)(=O)c1cc([N+](=O)[O-])ccc1Cl,71.9% (inactive)
11,Cc1nc2ccc(Cl)cn2c1-c1nnc(SCc2ccc([N+](=O)[O-])cc2)o1,48.7% (inactive)
12,CC(C)N1C(=O)/C(=C2\SC(=S)N(C(C)C)C2=O)SC1=S,84.2% (inactive)
13,CCOC(=O)c1cc(C(=O)c2cc(OC)cc(OC)c2)n2ccc3ccccc3c12,89.3% (inactive)
14,CN1CCN(CCNc2nccc(-c3c(-c4cccc(O)c4)nc4sccn34)n2)S1(=O)=O,119% (inactive)
15,CCN1Cc2nc3sc(C)c(C)c3c(=O)n2C=C1C,108% (inactive)
16,CC1(C)NCCC[C@]2(C)[C@H]3CC[C@@H]4[C@H]5[C@H](C(=O)/C=C/c6ccco6)CC[C@]5(CO)CC[C@@]4(C)[C@]3(C)CC[C@@H]12,51.3% (inactive)
17,C[C@H]1[C@H]2[C@H]3CC[C@@H]4[C@@]5(C)CC[C@H](O)C(C)(C)[C@@H]5CC[C@@]4(C)[C@]3(C)CC[C@]23CO[C@]1(C)[C@@H](C(=O)/C=C\c1ccco1)C3,96.2% (inactive)
18,Cc1ccc(-n2nc3c(c(C#N)c2=O)CC(c2ccccc2[N+](=O)[O-])C([N+](=O)[O-])=C3O)cc1 (stereo not given),95.9% (inactive)
19,OC(c1cccc(C(F)(F)F)c1)c1cnccc1NC1CCCCC1 (stereo not given),77.4% (inactive)
20,CC(c1ccccc1)C(C(=O)c1ccccc1)c1ccccc1 (stereo not given),93.3% (inactive)

row,Structure (SMILES),growth
1,OCc1cnc2ccccc2c1NC1CCCCCC1,79.4% (inactive)
2,N=C1C(c2nc3ccccc3s2)=C(O)CN1c1cc(Cl)cc(Cl)c1,98.5% (inactive)
3,CCOC(=O)c1cc(C(=O)c2ccc(OC)c(OC)c2)n2ccc(/C=C/c3cc[n+](CC(=O)c4ccc(OC)c(OC)c4)cc3)cc12,95.6% (inactive)
4,COc1cc(C2C3=C(COC3=O)N(CCO)c3cc4c(cc32)OCO4)cc(OC)c1OC (stereo not given),-19.6% (active)
5,CC(=O)[C@@H]1CC[C@]2(C(N)=O)CC[C@]3(C)[C@H](CC[C@@H]4[C@@]5(C)CCCNC(C)(C)[C@@H]5CC[C@]43C)[C@@H]12,96.6% (inactive)
6,Nc1c(S(=O)(=O)O)cc2c3c(cccc13)C(=O)OC2=O,106% (inactive)
7,N#CC1C(C#N)C2c3ccccc3C=CN2C1C(=O)c1ccc(Br)cc1 (stereo not given),101% (inactive)
8,CCOC(=O)c1nc2c3ccccc3ccn2c1C(=O)OCC,109% (inactive)
9,Cc1cc2c(c(C)c1Cl)C(=O)/C(=C/c1ccc(O)c(O)c1)O2,106% (inactive)
10,Cn1c(-c2c(N)n(CCCN3CCOCC3)c3nc(C#N)c(C#N)nc23)nc2ccccc21,90.6% (inactive)
11,Cc1nnc2c(Cc3ccccc3)nc3ccccc3n12,90.6% (inactive)
12,O=C1c2ccccc2C(=O)c2c([N+](=O)[O-])ccc(Cl)c21,105% (inactive)
13,Oc1ccc(C2c3ccccc3Oc3ccccc32)c2cccnc12,36% (inactive)
14,C=C(C)[C@@H]1CC[C@]2(C(=O)N[C@@H](Cc3ccccc3)C(=O)OC)CC[C@]3(C)[C@H](CC[C@@H]4[C@@]5(C)CCC(=O)C(C)(C)[C@@H]5CC[C@]43C)[C@@H]12,84% (inactive)
15,O=C1NN(C(=O)c2ccccc2)C(c2ccc(Cl)c(Cl)c2)=C/C1=C\c1ccc([N+](=O)[O-])cc1,80.4% (inactive)
16,COc1ccc(C(=O)CC#N)cc1,109% (inactive)
17,O=C(CSc1nc2ccccc2[nH]1)NCc1ccccc1,105% (inactive)
18,COc1cc(-c2n/c(=C\c3c(O)[nH]c4ccc(Cl)cc34)cc3c2=Nc2ccccc2-3)ccc1F,96.2% (inactive)
19,O=C(Nc1ncc(Cc2cc(Cl)ccc2Cl)s1)c1cccs1,65.3% (inactive)
20,O=C(/C=C/c1c(-c2ccc(Cl)cc2)nn(-c2ccccc2)c1C(F)(F)F)c1ccc(Cl)cc1,87.6% (inactive)
